Drawing on publication PMC7862700, “An all-to-all approach to the identification of sequence-specific readers for epigenetic DNA modifications on cytosine”, this text covers binding signal for 39 sequences.

One assay has as its target T1, ERF (Homo sapiens, UniProt P50548 1-548).
T1 sequence: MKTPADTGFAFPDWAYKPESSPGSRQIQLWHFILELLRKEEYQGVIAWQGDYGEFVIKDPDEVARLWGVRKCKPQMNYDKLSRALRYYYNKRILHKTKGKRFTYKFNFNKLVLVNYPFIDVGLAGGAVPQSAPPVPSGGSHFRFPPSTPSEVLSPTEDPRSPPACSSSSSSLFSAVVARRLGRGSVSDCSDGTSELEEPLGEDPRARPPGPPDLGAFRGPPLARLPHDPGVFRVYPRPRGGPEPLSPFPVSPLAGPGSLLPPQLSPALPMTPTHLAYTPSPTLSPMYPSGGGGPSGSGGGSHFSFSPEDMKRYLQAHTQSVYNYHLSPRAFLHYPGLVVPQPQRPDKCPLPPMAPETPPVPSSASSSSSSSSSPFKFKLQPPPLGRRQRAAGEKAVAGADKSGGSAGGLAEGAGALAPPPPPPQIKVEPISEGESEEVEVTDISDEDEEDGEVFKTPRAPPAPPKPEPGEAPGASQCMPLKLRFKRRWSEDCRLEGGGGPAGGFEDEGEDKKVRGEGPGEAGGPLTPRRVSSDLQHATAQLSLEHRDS
Nature of the assay: DAPPL (digital affinity profiling via proximity ligation, sequencing); 10 mM Tris-HCl pH 7.5, 50 mM NaCl, 1 mM DTT, 4% glycerol, room temperature, 30 min; GST-TFs on glutathione beads, 16-mer random dsDNA library, 0.1% formaldehyde crosslink after washing; high values mean tight binding. As to conditions: protein: recombinant; tags: N-terminal GST; dsDNA, one strand shown. In short, it runs like this:
(§1)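 Binding signal is defined as a hexamer's read frequency for one factor over its frequency for the tag-only sample. To obtain reads, GST-fused human transcription factors were expressed in yeast, captured on glutathione beads, barcoded with DNA and pooled with that sample. Pools met 200 nmole of a 16-mer random double-stranded DNA library in Tris/NaCl/DTT/glycerol buffer for 30 min at room temperature before washing, 0.1% formaldehyde crosslinking, proximity ligation (BsaI/T4 ligase, 1 h, 37 °C), PCR and Illumina NextSeq500 sequencing.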
ACCTGG: the binding signal is 1.17 fold enrichment (6-mer frequency, TF over GST control).
Still for that read-out and setting: for ACACCC the value was 1.17 fold enrichment (6-mer frequency, TF over GST control).
Same read-out and setting: for ATACGC the value was 1.18 fold enrichment (6-mer frequency, TF over GST control).
On the same count and under the same terms, for AACATG the value was 1.21 fold enrichment (6-mer frequency, TF over GST control); for ATCCAC, 1.27 fold enrichment (6-mer frequency, TF over GST control); for TGAAAC, 1.17 fold enrichment (6-mer frequency, TF over GST control).
On to CGCGTC, for which the binding signal was 1.37 fold enrichment (6-mer frequency, TF over GST control).
For CGACAC, the binding signal was 1.08 fold enrichment (6-mer frequency, TF over GST control).
For the sequence AACCAT, the binding signal was 1.07 fold enrichment (6-mer frequency, TF over GST control).
Same read-out and setting: for GACATT the value was 1.22 fold enrichment (6-mer frequency, TF over GST control); for TTCTGT, 1.39 fold enrichment (6-mer frequency, TF over GST control); for CACTCG, 1.1 fold enrichment (6-mer frequency, TF over GST control).
Still for that read-out and setting: the value for CTAAAA was 1.2 fold enrichment (6-mer frequency, TF over GST control); that for TAGTGT was 1.02 fold enrichment (6-mer frequency, TF over GST control).
Same read-out and setting: for TCCAAA the value was 1.14 fold enrichment (6-mer frequency, TF over GST control); for TTGTAG, 1.14 fold enrichment (6-mer frequency, TF over GST control).
As to TTTCAA, the binding signal was 1.22 fold enrichment (6-mer frequency, TF over GST control).
GTAATT: the binding signal was 1.12 fold enrichment (6-mer frequency, TF over GST control).
On the same count and under the same terms, for ACTGCA the value was 1.13 fold enrichment (6-mer frequency, TF over GST control).
Same read-out and setting: for CGGCAT the value was 1.09 fold enrichment (6-mer frequency, TF over GST control); for ACTCCA, 1.26 fold enrichment (6-mer frequency, TF over GST control).
The same measure, in the same setting: for AATTCA the value was 1.22 fold enrichment (6-mer frequency, TF over GST control).
Turning to CTACCC, the binding signal is 1.29 fold enrichment (6-mer frequency, TF over GST control).
Still for that read-out and setting: for TCTGTT the value was 1.43 fold enrichment (6-mer frequency, TF over GST control); for GATGGT, 1.22 fold enrichment (6-mer frequency, TF over GST control); for TGGTTC, 1.34 fold enrichment (6-mer frequency, TF over GST control).
The same measure, in the same setting: the value for TACCGA was 1.05 fold enrichment (6-mer frequency, TF over GST control); that for CCCTTT was 1.42 fold enrichment (6-mer frequency, TF over GST control).
As for TAGGCT, the binding signal is 1.37 fold enrichment (6-mer frequency, TF over GST control).
For the sequence TCTAAC, the binding signal was 1.22 fold enrichment (6-mer frequency, TF over GST control).
Take CGGAAG: the binding signal was 2.46 fold enrichment (6-mer frequency, TF over GST control).
Same read-out and setting: for TGACAT the value was 1.21 fold enrichment (6-mer frequency, TF over GST control); for ACGATA, 1.2 fold enrichment (6-mer frequency, TF over GST control).
On the same count and under the same terms, the value for CTATTA was 1.08 fold enrichment (6-mer frequency, TF over GST control).
On the same count and under the same terms, for ACTGTT the value was 1.19 fold enrichment (6-mer frequency, TF over GST control); for ATAGCT, 1.2 fold enrichment (6-mer frequency, TF over GST control).
Consider CAGGAA, for which the binding signal was 1.42 fold enrichment (6-mer frequency, TF over GST control).
Turning to GATGAA, the binding signal is 1.17 fold enrichment (6-mer frequency, TF over GST control).
The same measure, in the same setting: the value for TAACCA was 1.1 fold enrichment (6-mer frequency, TF over GST control).

In the next assay the target is T2, ETV3L (Homo sapiens, UniProt Q6ZN32 1-361).
T2 sequence: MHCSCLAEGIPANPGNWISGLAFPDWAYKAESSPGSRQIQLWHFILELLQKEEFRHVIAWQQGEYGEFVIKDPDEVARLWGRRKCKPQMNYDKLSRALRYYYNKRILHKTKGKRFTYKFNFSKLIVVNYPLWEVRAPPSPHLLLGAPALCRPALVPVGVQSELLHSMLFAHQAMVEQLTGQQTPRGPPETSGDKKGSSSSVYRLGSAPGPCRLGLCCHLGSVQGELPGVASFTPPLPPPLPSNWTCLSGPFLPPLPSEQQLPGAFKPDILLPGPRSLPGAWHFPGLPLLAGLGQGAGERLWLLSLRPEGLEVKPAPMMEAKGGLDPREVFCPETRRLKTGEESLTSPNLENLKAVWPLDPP
The assay is described as above. As to conditions: protein: recombinant; tags: N-terminal GST; dsDNA, one strand shown. An outline of the steps: as §1
As for ACCTGG, the binding signal was 1.33 fold enrichment (6-mer frequency, TF over GST control).
Turning to ACACCC, the binding signal is 1.18 fold enrichment (6-mer frequency, TF over GST control).
Still for that read-out and setting: the value for ATACGC was 1.14 fold enrichment (6-mer frequency, TF over GST control).
Still for that read-out and setting: the value for AACATG was 1.17 fold enrichment (6-mer frequency, TF over GST control); that for ATCCAC was 1.05 fold enrichment (6-mer frequency, TF over GST control); that for TGAAAC was 1.17 fold enrichment (6-mer frequency, TF over GST control).
Still for that read-out and setting: the value for CGCGTC was 1.26 fold enrichment (6-mer frequency, TF over GST control).
CGACAC: the binding signal is 1.21 fold enrichment (6-mer frequency, TF over GST control).
Same read-out and setting: the value for AACCAT was 1.16 fold enrichment (6-mer frequency, TF over GST control); that for GACATT was 1.17 fold enrichment (6-mer frequency, TF over GST control); that for TTCTGT was 1.42 fold enrichment (6-mer frequency, TF over GST control).
With CACTCG, the binding signal was 1.11 fold enrichment (6-mer frequency, TF over GST control).
Still for that read-out and setting: for CTAAAA the value was 1.2 fold enrichment (6-mer frequency, TF over GST control); for TAGTGT, 1.04 fold enrichment (6-mer frequency, TF over GST control); for TCCAAA, 1.18 fold enrichment (6-mer frequency, TF over GST control).
Same read-out and setting: the value for TTGTAG was 1.2 fold enrichment (6-mer frequency, TF over GST control); that for TTTCAA was 1.28 fold enrichment (6-mer frequency, TF over GST control).
As to GTAATT, the binding signal was 1.21 fold enrichment (6-mer frequency, TF over GST control).
ACTGCA: the binding signal was 1.17 fold enrichment (6-mer frequency, TF over GST control).
